Source: the supplement of paper PMC10933113

The compounds below were run on KeratinoSens (HaCaT ARE-luciferase) cells (assay: Nrf2/ARE luciferase activation call in qHTS KeratinoSens assay (1 = active, 0 = inactive)).

| Structure (SMILES) | Nrf2/ARE luciferase activation call |
| --- | --- |
| Nc1c2c(nc3ccccc13)CCCC2O.O=C(O)/C=C\C(=O)O (stereo not given) | not active ARE inducer (skin sensitizer alert) (inactive) |
| Cc1occc1C(=O)Nc1ccc(C(=O)N2CCC(F)(F)/C(=C\C(=O)N3CCC(N4CCCCC4)CC3)c3ccccc32)cc1.Cc1occc1C(=O)Nc1ccc(C(=O)N2CCC(F)(F)/C(=C\C(=O)N3CCC(N4CCCCC4)CC3)c3ccccc32)cc1.O=C(O)/C=C/C(=O)O | not active ARE inducer (skin sensitizer alert) (inactive) |
| CCN(C(=O)c1cc(C)cc(OC[C@H](C)Nc2ccncc2)c1)C(C)C.Cc1ccc(S(=O)(=O)O)cc1 | not active ARE inducer (skin sensitizer alert) (inactive) |
| COCCc1ccc(OCC(O)CNC(C)C)cc1.COCCc1ccc(OCC(O)CNC(C)C)cc1.O=C(O)[C@H](O)[C@@H](O)C(=O)O (stereo not given) | not active ARE inducer (skin sensitizer alert) (inactive) |
| CCCC[n+]1ccc(C)cc1.O=S(=O)([O-])C(F)(F)F | not active ARE inducer (skin sensitizer alert) (inactive) |
| CC[n+]1ccccc1.O=S(=O)([O-])C(F)(F)F | not active ARE inducer (skin sensitizer alert) (inactive) |
| CCOCCn1c(N2CCCN(C)CC2)nc2ccccc21.O=C(O)/C=C/C(=O)O.O=C(O)/C=C/C(=O)O | not active ARE inducer (skin sensitizer alert) (inactive) |
| Nc1nc(N)nc(-c2cc(Cl)ccc2Cl)n1.O=C(O)/C=C\C(=O)O | not active ARE inducer (skin sensitizer alert) (inactive) |
| CCN(CC)CCc1nc(-c2ccccc2)no1.O=C(O)CC(O)(CC(=O)O)C(=O)O | not active ARE inducer (skin sensitizer alert) (inactive) |
| C[C@@H](CN(C)C)CN1c2ccccc2Sc2ccccc21.C[C@@H](CN(C)C)CN1c2ccccc2Sc2ccccc21.O=C(O)[C@@H](O)[C@@H](O)C(=O)O | not active ARE inducer (skin sensitizer alert) (inactive) |
| O=C(O)c1ccc2ccccc2c1O.OCc1cc(C(O)CNCCCCCCOCCCCc2ccccc2)ccc1O (stereo not given) | not active ARE inducer (skin sensitizer alert) (inactive) |
| Cc1ccsc1/C=C/C1=NCCCN1C.O=C(O)[C@@H](O)[C@@H](O)C(=O)O | not active ARE inducer (skin sensitizer alert) (inactive) |
| CCCCn1cc[n+](C)c1.O=S(=O)([O-])C(F)(F)F | not active ARE inducer (skin sensitizer alert) (inactive) |
| CCC(C(=O)OCCOCCN(CC)CC)c1ccccc1.O=C(O)CC(O)(CC(=O)O)C(=O)O (stereo not given) | not active ARE inducer (skin sensitizer alert) (inactive) |
| CCC[N+]1(C)CCCC1.O=S(=O)([O-])C(F)(F)F | not active ARE inducer (skin sensitizer alert) (inactive) |
| CC[N+]1(C)CCCC1.O=S(=O)([O-])C(F)(F)F | not active ARE inducer (skin sensitizer alert) (inactive) |
| CN1CCN(CCCN2c3ccccc3Sc3ccc(Cl)cc32)CC1.O=C(O)/C=C\C(=O)O.O=C(O)/C=C\C(=O)O | not active ARE inducer (skin sensitizer alert) (inactive) |
| NC(CO)(CO)CO.O=C(c1ccccc1)c1ccc2n1CC[C@H]2C(=O)O | not active ARE inducer (skin sensitizer alert) (inactive) |
| CN(C)CC[C@@H](c1ccc(Br)cc1)c1ccccn1.O=C(O)/C=C\C(=O)O | not active ARE inducer (skin sensitizer alert) (inactive) |
| CCOCC(O)COc1ccc(NC(=O)CC[S+](C)C)cc1.Cc1ccc(S(=O)(=O)[O-])cc1 (stereo not given) | not active ARE inducer (skin sensitizer alert) (inactive) |
